# Marburg entry inh: qHTS for inhibitors of binding or entry into cells for Marburg Virus; AID 540276, 2011; Potency, µM (highest dose often 37.8 µM), actives largely listed as inhibitors; Marburg virus pseudotyped entry inhibition, cell reporter; 300,000 tested, 1.8% active; calls by dose curve; tested in HEK293 cells
# Vaccinia Venus: qHTS for Stage-Specific Inhibitors of Vaccinia Orthopoxvirus: Venus Reporter Primary qHTS; Potency, µM (top dose mostly 36.5 µM), hits mostly inhibitors; 330,000 tested, 0.46% active; Vaccinia virus Venus reporter expression, fluorescence; AID 720580, 2013; calls by dose curve; tested in A549 cells; also: nearly all actives have a fitted effect of over 30% in size
# VACV mCherry inh: qHTS for Stage-Specific Inhibitors of Vaccinia Orthopoxvirus: mCherry Reporter Primary qHTS | Vaccinia virus mCherry reporter infection, fluorescence | Potency, µM (highest dose often 36.5 µM), usual class: inhibitors | 310,000 tested, 0.63% active; calls by dose curve; tested in A549 cells; also: nearly all actives have a fitted effect of over 35% in size
# FMDV antiviral: High Throughput Screening for Foot and Mouth Disease Virus Antivirals | FMDV antiviral cell-based qHTS | Potency, µM (series often up to 57.9 µM), usual class: inhibitors | 410,000 tested, 1.2% active | AID 1159524, 2015; calls by dose curve; tested in HEK293T cells; also: read-out not given here; nearly all actives have a fitted effect of over 45% in size
# LASV entry inh: qHTS for Inhibitors of binding or entry into cells for Lassa Virus; Lassa virus pseudotype entry inhibition, cell reporter; Potency, µM (top dose mostly 37.9 µM), usual class: inhibitors; 300,000 tested, 1.2% active; calls by dose curve; tested in HEK293 cells; also: nearly all actives have a fitted effect of over 50% in size
# Hits are given with their value; - = inactive; ? = inconclusive; . = no result shown; ! = repeats disagree. A selection: hits, their analogues and other compounds. The true share with any hit is near 3.2%.
SMILES,Marburg entry inh,Vaccinia Venus,VACV mCherry inh,FMDV antiviral,LASV entry inh
COc1ccc(C(=O)NC(NC(=O)c2ccc(OC)cc2)c2ccccc2F)cc1,-,-,-,-,-
COc1ccc(C(=O)NCCn2cc(SCC(=O)Nc3ccc(F)cc3)c3ccccc32)cc1,-,-,-,?,-
CC(C)C[C@H](N)c1nnc(S(=O)(=O)Cc2ccc(F)cc2)o1,?,-,.,22µM,?
c1ccc(-c2noc(CN3CCN(c4cnccn4)CC3)n2)cc1,-,-,-,-,-
COc1ccc2cc(/C=C3\SC(=S)NC3=O)c(N3CCOCC3)nc2c1,11µM,-,-,28µM,?
O=C(Cc1ccsc1)Nc1ccc(S(=O)(=O)C(F)F)cc1,-,?,10µM,-,?
Cc1nn(-c2ccccc2)c(C)c1NC(=O)COc1cc(F)ccc1[N+](=O)[O-],.,.,.,25µM,.
COc1cc2nc(N3CCN(C(=O)C4COc5ccccc5O4)CC3)nc(N)c2cc1OC (configuration not stated),12µM,-,-,-,?
COc1ccc(NS(=O)(=O)c2ccc(O)c(NC(=O)c3ccc(S(=O)(=O)N4CCCCCC4)cc3)c2)cc1,?,-,-,-,-
NC(C(=O)O)C(O)c1ccc(O)c(O)c1 (configuration not stated),1.3µM,.,.,.,?
CCn1c(=O)c(C(=O)NCCc2ccc(OC)c(OC)c2)c(O)c2ccccc21,.,.,.,-,.
CCN(CC)S(=O)(=O)c1ccc2oc(SCC3CN=C(c4ccc(OC)cc4)S3)nc2c1 (configuration not stated),-,.,.,?,?
Cc1cnc(SCc2ccccn2)nc1C1CCCN(Cc2ccsc2)C1 (configuration not stated),.,-,-,-,.
COc1cccc(/C=C/c2nccc3ccccc23)c1OC,.,-,-,.,.
CCOC(=O)c1[nH]c2ccc(OC)cc2c1NC(=O)CCN1CCC[C@@H](C)C1,-,.,.,.,.
C[C@H]1Cn2cnc(C(=O)Nc3ccc(CNC(=O)OC(C)(C)C)cc3)c2C(=O)N1,.,-,?,-,.
COc1cc(CNC23CC4CC(CC(C4)C2)C3)ccc1OCc1ccccc1,5.01µM,-,-,-,-
Cc1ccc2nc(NC(=O)C3CCN(S(=O)(=O)c4cccc5nsnc45)CC3)sc2c1,?,-,-,?,?
C[C@]12CCC3C(CC[C@H]4C[C@@H](O)CC[C@]34C)[C@H]1C=CC2=O (some centres not stated),?,?,?,20µM,?
CC(=O)c1cccc(NC(=O)c2ccc(-c3ccccc3[N+](=O)[O-])o2)c1,4.6µM,-,-,-,?
Cc1nn(-c2ccccc2)c(N)c1Sc1ccccc1[N+](=O)[O-],?,-,-,?,6.31µM
CCCn1c2c(c(=N)c3c1CCC3)CCC2,?,-,-,?,-
CC(N)Cc1c[nH]c2ccc(O)cc12 (configuration not stated),?,-,-,-,-
O=C1C=CC2C3C(=O)N(c4ccccc4)C(=O)C3C1N2Cc1ccccc1 (configuration not stated),?,?,28.2µM,10µM,25.1µM
C/C(=N/NC(=O)c1cc(-c2cccc([N+](=O)[O-])c2)n[nH]1)c1cccc(O)c1,.,.,.,-,.
SMILES,Marburg entry inh,Vaccinia Venus,VACV mCherry inh,FMDV antiviral,LASV entry inh
COc1ccc(NC(=O)CC2CCCC2)cc1S(=O)(=O)N1CCCCC1,-,-,-,-,10µM
CC(Oc1ccc(S(=O)(=O)N2CCCC2)cc1[N+](=O)[O-])C(=O)NC1(C#N)CCCCC1 (configuration not stated),.,.,.,-,.
COC(=O)c1ccc(C(=O)Nc2ccc3nc(-c4ccncc4)[nH]c3c2)cc1,.,.,.,-,.
O=C(NCc1ccco1)c1ccc(S(=O)(=O)N2CCCc3ccccc32)cc1,?,-,-,-,16µM
COc1ccc(CC2(C)OC(c3ccc(C)c([N+](=O)[O-])c3)=NN2C(C)=O)cc1 (configuration not stated),?,-,-,?,0.79µM
O=C(Nc1ccc(Cl)c(C(F)(F)F)c1)C1CCCN(S(=O)(=O)c2cccc3cccnc23)C1 (configuration not stated),.,?,-,?,5.62µM
CN1C(=O)c2ccccc2NC(=O)C1Cc1ccccc1 (configuration not stated),.,-,-,-,.
CCc1ccc(-c2cc(C)no2)cc1S(=O)(=O)NCCc1ccc(OC)c(OC)c1,.,.,.,-,.
COC(=O)c1ccccc1-c1cc(C)cc2c1OC(CNC(=O)c1cc(C)n(C)n1)C2 (configuration not stated),.,-,-,-,.
COC(=O)C1=C(C)N(Cc2ccco2)C(=O)/C1=C\c1ccc([N+](=O)[O-])cc1,?,-,-,22µM,?
O=C(NCc1ccc(Cl)cc1)C1CCCN(C(=O)c2cnn(-c3ccc(F)cc3)c2-n2cccc2)C1 (configuration not stated),.,?,?,?,-
Cc1ccc(S(=O)(=O)N2CCCC2CNC(=O)C(=O)Nc2ccc(F)cc2)cc1 (configuration not stated),-,?,?,-,5µM
Nc1nc(N)c2nc(CNc3ccc(C(=O)N[C@@H](CCC(=O)O)C(=O)O)cc3)cnc2n1,.,-,-,-,.
O=C(c1ccc2nc(Cc3ccccc3F)oc2c1)N1CCCC1,?,-,-,-,6.3µM
O=C(N/N=C/c1c(O)ccc2ccccc12)c1ccc(CO)nc1,11µM,-,?,-,?
CCOC(=O)c1c(NC(=O)c2ccc(-n3cnnn3)cc2)sc2c1CCCC2,?,-,-,-,16µM
CCSc1nnc(NC(=O)CN2C(=O)NC3(CCCC3)C2=O)s1,.,.,.,-,.
CC(C)c1ccc(CNC(=O)CCc2ccccc2)cc1,.,-,-,-,.
CCCC1O[C@@H]2C[C@H]3[C@@H]4CCC5=CC(=O)C=C[C@]5(C)C4[C@@H](O)C[C@]3(C)[C@]2(C(=O)CO)O1 (some centres not stated),3.2µM,.,.,.,.
CN1CCN(C(=O)c2ccc(CSc3ccc(Cl)cc3)cc2)CC1,?,-,-,?,-
Cc1cc(C)cc(C(=O)NCC(=O)N2CCN(C(c3ccccc3)c3ccccc3)CC2)c1,13µM,-,-,-,-
Cc1[nH]c2ccc(-c3nnc(SCC(=O)c4ccc(F)cc4)o3)cc2c1C,-,-,-,.,9.2µM
Nc1c(Br)cc(/C=C2\C=Cc3ccccc32)cc1Br,.,-,-,.,.
CCOCCCN1C(=O)CN(C2CCCCCC2)C(=O)C1c1ccc(OCC)c(OC)c1 (configuration not stated),.,-,-,-,?
CCc1ccc2[nH]c(=O)c(CN(CCCN3CCOCC3)C(=O)Nc3cccc(Cl)c3)cc2c1,17.8µM,?,.,?,?
SMILES,Marburg entry inh,Vaccinia Venus,VACV mCherry inh,FMDV antiviral,LASV entry inh
Cc1ccc(NC(=O)Cc2ccc(Cl)c(Cl)c2)cc1S(=O)(=O)N(C)C,?,-,-,22.4µM,12.6µM
CCNc1nc(NCC)nc(-n2cc(C(=O)c3cc(Cl)ccc3O)cn2)n1,.,-,?,.,.
CC[n+]1c(/C=C/Nc2ccccc2)sc2ccccc21,?,-,-,-,-
Fc1ccccc1C1c2[nH]c3ccccc3c2CCN1Cc1cccn1-c1ncccn1 (configuration not stated),3.2µM,-,?,-,?
CC(=O)c1ccc(F)c(-c2cc(C)cc3c2OC(CNC(=O)C(C)n2nc(C)cc2C)C3)c1 (configuration not stated),.,-,-,-,.
OC1(c2cccnc2)CCN(Cc2ccc3c(c2)CN(Cc2ccc4nsnc4c2)CCO3)CC1,.,-,-,?,.
